4-MU autofl: compound fluoresces in the 4-MU spectral region; compound autofluorescence, 340/450 nm, 4-MU equivalents; stronger effect = higher value; max dye-equivalent concentration, M; 59,000 tested, 11% active; AID 589; in the data active means max dye-equivalent concentration above about 10 nM; inconclusive means mostly about 1.1 nM to 9.6 nM
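Compounds in 100 mM Tris, pH 8.0, sat 15 min at room temperature before fluorescence was read at 340 nm excitation/450 nm emission; a per-plate six-point 4-MU standard curve converted signals to dye-equivalent concentration at each compound concentration.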
A350 autofl: compound fluoresces in the Alexa 350 spectral region; Compound autofluorescence, 340/450 nm, Alexa 350 dye-equivalents; stronger effect = higher value; max dye-equivalent concentration, M; 59,000 tested, 11% active; AID 590; in the data active means max dye-equivalent concentration above about 10 nM; inconclusive means mostly about 1.1 nM to 9.6 nM
HADH2 inhib: inhibitors of human HADH2 dehydrogenase | Q99714 | recombinant HADH2, NADH fluorescence, beta-hydroxybutyryl-CoA | Potency, µM (top dose mostly 57.1 µM), without a hit: at the highest dose activity change, negative = inhibition, actives largely listed as inhibitors | 73,000 tested, 3.4% active; further: potency means the concentration at half of the fitted maximal effect; on the % scale 0 is the no-effect control and ±100 the full control effect; nearly all actives have a fitted effect of over 60% in size
Target sequence (Q99714 whole entry, looked up, one chain of several): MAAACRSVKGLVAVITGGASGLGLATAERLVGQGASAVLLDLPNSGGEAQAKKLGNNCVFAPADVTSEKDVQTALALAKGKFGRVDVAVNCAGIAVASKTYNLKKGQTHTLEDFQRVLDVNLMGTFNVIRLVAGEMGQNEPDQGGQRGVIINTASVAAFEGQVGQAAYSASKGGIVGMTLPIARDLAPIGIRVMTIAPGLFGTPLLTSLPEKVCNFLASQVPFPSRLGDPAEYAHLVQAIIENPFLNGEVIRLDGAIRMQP
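NADH fluorescence (ex 360/em 450 nm) read every 30 s for 4 min; activity taken as last-minus-first time point difference. Enzyme 20 nM, NAD+ 1 mM, beta-hydroxybutyryl-CoA 90 uM, pH 9.0 Tris buffer.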
HSD17B inh: inhibitors of human HSD17B10 dehydrogenase; recombinant HSD17B10, NADH fluorescence kinetic; Potency, µM (highest dose often 57.1 µM), inactives show at the top dose activity change, negative = inhibition, hits mostly inhibitors; 75,000 tested, 7.6% active;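 further: the protocol describes HADH2 (HSD17B10) and not the HSD17B4 of the title; potency means the concentration at half of the fitted maximal effect; on the % scale 0 is the no-effect control and ±100 the full control effect; nearly all actives have a fitted effect of over 70% in size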
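Enzyme plus compound, 15 min room temperature; substrate mix added (NAD+ 1 mM, beta-hydroxybutyryl-CoA 90 uM final); plates read kinetically for NADH fluorescence. HADH2 was His-tagged, E. coli-derived, 20 nM.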
PK Bst: alters activity of Bacillus stearothermophilus pyruvate kinase; AID 361; Potency, µM; purified pyruvate kinase, luminescence ATP production; ribose 5-phosphate activator present at AC10; 51,000 tested, 1.2% active; in the data active means potency below about 11 µM; inconclusive means mostly about 12 µM to 25 µM;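 the screen sought inhibitors and activators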;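 further: potency means the concentration at half of the fitted maximal effect; scaled between full activation by ribose 5 phosphate and full inhibition by luteolin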
AID923: qHTS Assay for Allosteric/Competitive Inhibitors of Caspase-1: Spectroscopic Profiling in AFC Spectral Region; compound fluorescence, AFC spectral region (405/520 nm); Potency, µM (highest dose often 57.5 µM), without a hit: top-dose fluorescence increase, actives largely listed as activators; 75,000 tested, 1.1% active; further: potency means the concentration at half of the fitted maximal effect; 0% is about no effect
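Compound autofluorescence profiled at 405 nm ex/520 nm em during kinetic caspase 1 run (50 nM enzyme, 5 uM Ac-WEHD-AFC, HEPES pH 7.5, 10 mM DTT). Titration up to 57 uM; baseline from regression intercept, normalized to AFC standard curve.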
Numbers without * were called inactive; ! = not active in a repeat; [ ] = dose if it differs, or a comment. Compounds with a hit are over-represented: about 13% of the library has one in this group of screens. Unless noted, the call rests on the fitted dose curve; in most records, active means well fitted curve in the direction sought with a large enough effect; inconclusive means small, poorly fitted or top-dose-only effect, or another doubt; inactive means no such curve, though single readings can be large; an effect the other way counts as inactive or inconclusive.

Screening CCN(CC)CCCC1(CN)OCCc2ccccc21 (stereo not given) returned 4-MU autofl 2.8e-08M*, A350 autofl 3.45e-08M* and PK Bst >25.6.
`O=c1cnc2cnc(Nc3ccccc3)nc2n1CCc1ccccc1` gave 4-MU autofl inactive, A350 autofl inactive, HADH2 inhib 10.7%, HSD17B inh -9.1% and AID923 17.7%.
`CC(C)(C)c1cc(-c2ccco2)c(C#N)c(SCC#N)n1` gave 4-MU autofl 1.77e-08M*, A350 autofl 2.17e-08M* and PK Bst >25.6.
CC1CCc2nc(N)c(C#N)c(-c3cccn3C)c2C1 (stereo not given) was read as 4-MU autofl inactive, A350 autofl inactive, HADH2 inhib -4.6%, HSD17B inh -1.9%, PK Bst >57 and AID923 0.3%.
For COc1ccc(C(=O)N2CCC3(CC2)CN(c2ncccn2)C3)cc1 the results were 4-MU autofl inactive, A350 autofl inactive, HADH2 inhib inconclusive, HSD17B inh 31.6µM* and AID923 4.1%.
`Cn1c(SCC(=O)NC2CCCC2)nnc1-c1ccc(S(=O)(=O)N2CCOCC2)cc1` gave 4-MU autofl inactive, A350 autofl inactive, HADH2 inhib 9.5%, HSD17B inh 31.6µM*, PK Bst >57 and AID923 -3.8%.
CCc1nnc2sc(-c3cc(-c4ccccc4)nc4ccccc34)nn12 was read as 4-MU autofl 3.53e-08M*, A350 autofl 2.91e-08M*, HADH2 inhib 9.0%, HSD17B inh -26.3%, PK Bst >57 and AID923 0.4%.
`CCOc1ccc2[nH]c(=O)c(CN(Cc3ccccc3)C(=O)N3CCCC3)cc2c1` gave 4-MU autofl 7.4e-08M*, A350 autofl 8.77e-08M*, HADH2 inhib 9.3%, HSD17B inh inconclusive, PK Bst >57 and AID923 0.5%.
`Cc1sc2ncnc(N3CCCCC3C)c2c1C` (stereo not given) gave 4-MU autofl inactive, A350 autofl inactive, HADH2 inhib -3.2%, HSD17B inh 5.4%, PK Bst >57 and AID923 0.1%.
For CCSCCCC(=O)O the results were 4-MU autofl inconclusive, A350 autofl inconclusive, HADH2 inhib 10.8%[11.4 µM], HSD17B inh 1.3%[11.4 µM] and AID923 -1.1%[11.5 µM].
`CCOC(=O)c1oc2ccccc2c1NC(=O)C1CCCCC1` gave 4-MU autofl inconclusive, A350 autofl inconclusive, HADH2 inhib 5.8%, HSD17B inh inconclusive, PK Bst >57 and AID923 0.1%.
COc1ccc(C2CC(C(F)(F)F)n3ncc(C(=O)Nc4cccc(O)c4)c3N2)cc1OC (stereo not given) was read as 4-MU autofl inactive, A350 autofl inactive and PK Bst >25.6.
`CCOc1ccc2[nH]c(=O)c(CN(C(=O)N3CCOCC3)C3CC3)cc2c1` gave 4-MU autofl 3.22e-07M*, A350 autofl 2.76e-07M*, HADH2 inhib -18.7%, HSD17B inh inconclusive, PK Bst >57 and AID923 1.0%.
Screening N#Cc1ccc(CN2CCCC3(CCN(C(=O)c4ccncc4)CC3)C2)cc1 returned 4-MU autofl inactive, A350 autofl inactive, HADH2 inhib -4.4%, HSD17B inh 4.5% and AID923 -0.5%.
For COCCNC(=O)c1ccc2c(=O)n(CCOC)c(=O)[nH]c2c1 the results were 4-MU autofl 3.2e-08M*, A350 autofl 3.09e-08M*, HADH2 inhib -24.3%, HSD17B inh 31.6µM*, PK Bst >57 and AID923 1.3%.
`Cc1cc(C)nc(N2CCCC(C(=O)NCCc3ccccc3F)C2)n1` (stereo not given) gave 4-MU autofl inactive, A350 autofl inconclusive, HADH2 inhib 8.9%, HSD17B inh -8.1%, PK Bst 3.16* and AID923 0.0%.
COc1ccccc1NC(=O)CC1C(=O)Nc2c1c(=O)n(C)c(=O)n2C (stereo not given) was read as 4-MU autofl inactive, A350 autofl inactive, HADH2 inhib 0.1%, HSD17B inh inconclusive, PK Bst >57 and AID923 -0.1%.
`Cc1ccc(C(C(=O)NC2CCCC2)N(Cc2cccnc2)C(=O)c2snc(C(N)=O)c2N)o1` (stereo not given) gave 4-MU autofl 2.35e-07M*, A350 autofl 3.57e-07M*, HADH2 inhib -11.3%, HSD17B inh 25.1µM*, PK Bst >57 and AID923 1.2%.
CCOC(=O)C1CCCN(C(=O)c2cnn3c(C(F)F)cc(-c4ccc(C)cc4)nc23)C1 (stereo not given) was read as 4-MU autofl 3.97e-08M*, A350 autofl 3.44e-08M*, HADH2 inhib -0.2%, HSD17B inh 25.1µM*, PK Bst >57 and AID923 9.8%.
Cc1ccc(-n2c(C)nc3c(cnn3-c3ccc(F)cc3)c2=O)cc1C was read as 4-MU autofl 1.25e-08M*, A350 autofl 1.17e-08M*, HADH2 inhib 8.7%, HSD17B inh -3.8%, PK Bst >57 and AID923 -0.3%.
`COCCNc1nc(C)nc2c1nc(-c1ccccc1)n2CCN1CCCCC1` gave HADH2 inhib inconclusive, HSD17B inh 25.1µM* and AID923 -0.5%.
For N[C@H](CCC(=O)NCS(=O)(=O)O)C(=O)O the results were 4-MU autofl inconclusive, A350 autofl inconclusive, HADH2 inhib inconclusive, HSD17B inh 2.6% and AID923 -2.1%.
COCCNC(=O)C(c1ccc(C)o1)N(C(=O)c1snc(C(N)=O)c1N)c1ccc(C)c(C)c1 (stereo not given) was read as 4-MU autofl 4.2e-08M*, A350 autofl 3.54e-08M*, HADH2 inhib -5.3%, HSD17B inh inconclusive, PK Bst >57 and AID923 0.8%.
For Cn1ccnc1C[C@@](C)(O)c1ccccc1 the results were 4-MU autofl inactive, A350 autofl inactive, HADH2 inhib -1.6%[11.4 µM], HSD17B inh 8.5%[11.4 µM] and AID923 6.4%[11.5 µM].
O=c1c(-c2cccc(F)c2)nc2cncnc2n1C1CC1 was read as 4-MU autofl inactive, A350 autofl inactive, HADH2 inhib -15.0%, HSD17B inh -6.8% and AID923 3.2%.
OC(COCC1COc2ccccc2O1)CN1CCc2ccccc2C1 (stereo not given) was read as 4-MU autofl inactive, A350 autofl inactive, HADH2 inhib 13.3%, HSD17B inh -6.4%, PK Bst >57 and AID923 -2.6%.
COc1ccc(/C=C/C(=O)c2cccs2)cc1OC was read as HSD17B inh 31.6µM* and AID923 -2.7%.

Screens as filed in PubChem.
